39 compounds from PubChem BioAssay (Tox21) can be followed below.

Each structure is given as a SMILES string. Results filed as inconclusive are left out. A call without a number means that no potency is given here. Activity calls are given as the source filed them. The call rests on the fitted dose curve; in most records, active means well fitted curve in the direction sought with a large enough effect in the repeat runs; inconclusive means weak or mixed curves; inactive means no such curve, though single readings can be large; an effect the other way counts as inactive or inconclusive.

A short description of the first experiment: qHTS assay to identify small molecule agonists of the RXR signaling pathway - cell viability counter screen (AID 1159529). Further: nearly all actives have a fitted effect of over 50% in size. Further: potency means the concentration at half of the fitted maximal effect. The conditions noted are these: RXR-alpha-bla HEK293T viability, CellTiter-Glo, 16 h; series mostly up to 76.8 µM. In a few lines:
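Compounds dissolved in DMSO were pinned onto HEK 293T cells carrying a beta-lactamase reporter under RXR-alpha control and incubated 16 hr. Cytotoxicity was then quantified by CellTiter-Glo luminescence.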
On the technique in general: In qHTS, concentration-response curves come from the screen itself.
Turning to `C=CC(=O)OCC(C)OCC(C)OCC(C)OC(=O)C=C` (stereo unspecified), the Potency result was “inactive”. Turning to `Cn1sccc1=O`, the Potency entry was “inactive”.

Regarding `CC(C)CCCC(C)CCO` (stereo unspecified), the Potency result is “inactive”.

With `Cc1cc(C)c(S(=O)(=O)O)cc1N=Nc1cc(S(=O)(=O)O)c2ccccc2c1O`, the Potency result is “inactive”. For `O=C1CCCCCO1`, the Potency entry was “inactive”.

In the case of `Cc1cc(NC(=O)C(=O)O)cc(C)c1Oc1ccc(O)c2c1CCC2`, the Potency entry is “inactive”. As to `CC(=O)CC(=O)c1ccccc1`, the Potency result was “inactive”. For the compound `CC(C)c1ccccc1C(C)C`, the Potency result was “inactive”. `CCCCCCCCC(CO)CCCCCC` (stereo unspecified): the Potency entry was “inactive”.

On to `Cc1cc(O)ccc1N`, for which the Potency was 34.9 µM (active). Same read-out and setting: in the case of `COc1ccc2[nH]c(S(=O)Cc3ncc(C)c(OC)c3C)nc2n1` (stereo unspecified) it was “inactive”; in that of `C#CCOC(=O)[C@@H](C)Oc1ccc(Oc2ncc(Cl)cc2F)cc1`, “inactive”.

Consider `COCCCCCCCCOCCC[Si](C)(O[Si](C)(C)C)O[Si](C)(C)C`, for which the Potency result was “inactive”. Consider `COc1cc(C(C)(C)C)c(O)c(C(C)(C)C)c1`, for which the Potency result was “inactive”. Same read-out and setting: in the case of `NCc1ccccc1` it was “inactive”.

A further experiment in a line: qHTS assay to identify small molecule antagonists of the retinoid acid receptor (RAR) signaling pathway - cell viability counter screen (AID 1159551). Further: nearly all actives have a fitted effect of over 35% in size. The note with it: C3RL4 cells viability, ATP luminescence (CellTiter-Glo), 6 h; series mostly up to 92.4 µM. The gist of the method: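 Cytotoxicity counter screen in C3RL4 cells: 6 h compound exposure with 1 uM retinol (final), viability from cellular ATP by luminescence.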
For `CCCCCCOC(=O)CCC`, the Potency result was “inactive”. For `N=C(N=C(N)N)N1CCOCC1`, the Potency entry is “inactive”. Still for that read-out and setting: in the case of `Cc1ccc(O)c([C@H](CCN(C(C)C)C(C)C)c2ccccc2)c1` it was “inactive”; in that of `C1CCC2OC2C1` (stereo unspecified), “inactive”; in that of `Cn1sccc1=O`, “inactive”.

For the compound `CCOC(=O)CC(=O)c1cc(F)c(Cl)nc1Cl`, the Potency result was “inactive”. Consider `CC(C)CCCC(C)CCO` (stereo unspecified), for which the Potency entry is “inactive”.

`Oc1ccc2c(c1)OCO2`: the Potency result was “inactive”. Turning to `CCN(CC)CCOC(=O)C1(c2ccccc2)CCCC1`, the Potency result was “inactive”. Same read-out and setting: the entry for `CC(C)CCCCCCOC(=O)c1ccc(C(=O)OCCCCCCC(C)C)c(C(=O)OCCCCCCC(C)C)c1` is “inactive”. `CC(C)(C)c1ccc(OCC2CO2)cc1` (stereo unspecified): the Potency entry is “inactive”.

Take `COC(Cc1ccccc1)OC`: the Potency entry is “inactive”.

As to `O=C(c1ccccc1)c1ccc2n1CCC2C(=O)O` (stereo unspecified), the Potency result was “inactive”. `CC(Cc1cccc(C(F)(F)F)c1)NCCOC(=O)c1ccccc1` (stereo unspecified): the Potency result is “inactive”.

As to `N#CCc1cccc(C(F)(F)F)c1`, the Potency result is “inactive”. For the compound `SC1CCCC1`, the Potency entry is “inactive”. On the same count and under the same terms, in the case of `Cc1cc(NC(=O)C(=O)O)cc(C)c1Oc1ccc(O)c2c1CCC2` it was “inactive”. On the same count and under the same terms, the entry for `O=C(NS(=O)(=O)/C=C/c1cccs1)c1ccc(F)cc1Br` is “inactive”; for `COc1ccc([C@@H]2Sc3ccccc3N(CCN(C)C)C(=O)[C@@H]2OC(C)=O)cc1` it is “inactive”; for `CCOC(=O)C1=C(C)NC(C)=C(C(=O)OC)C1c1cccc([N+](=O)[O-])c1` (stereo unspecified) it is “inactive”.

On to `N#Cc1cc2ccccc2c2ccccc12`, for which the Potency entry was “inactive”. As to `CCCCOC(O)CC` (stereo unspecified), the Potency entry is “inactive”.

Regarding `CC(C)c1ccccc1C(C)C`, the Potency entry was “inactive”. Consider `C1=Cc2ccccc2C1`, for which the Potency entry is “inactive”. For the compound `CN(C)CC/C=C1\c2ccccc2COc2ccccc21`, the Potency entry is “inactive”.

Consider `CCCCCCCCCCCCCCCBr`, for which the Potency result is “inactive”. Consider `COc1ccc2[nH]c(S(=O)Cc3ncc(C)c(OC)c3C)nc2n1` (stereo unspecified), for which the Potency entry is “inactive”. For `N#Cc1c(F)cccc1F`, the Potency result was “inactive”.

`COCCCCCCCCOCCC[Si](C)(O[Si](C)(C)C)O[Si](C)(C)C`: the Potency result was “inactive”.

As for `CN(C)CCCNCCCN`, the Potency entry is “inactive”. `NCc1ccccc1`: the Potency result is “inactive”.
